# Experimental data from the supplement of paper PMC6555819.
# Key:
# Test in all cases: PBM binding z-score (relative to random genomic background probes); higher = stronger binding; sequences stand for … in GC…GCGATTGACAGCGTAGAATGAAGG
# [1] = tested on: FXR:RXRa (NR concentration 270 nM, RXRa partner concentration 90 nM)
# Summary of the method: (§1)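 Binding buffer was PBS pH 7.4 with 2% milk, 0.02% Triton X-100, 1 mM DTT, 0.2 mg/mL BSA and 0.4 mg/ml salmon testes DNA. In it, ligand-free nuclear receptor dimers were incubated 1 h on custom Agilent 4×180K protein-binding microarrays carrying double-stranded probes. Antibodies against each partner (one per run) detected binding, and z-scores were calculated against random background probes after regression normalization of scanned fluorescence.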
# [2] = tested on: LXRa:RXRa (NR concentration 270 nM, RXRa partner concentration 90 nM)
# Summary of the method: as §1
# [3] = tested on: LXRa homodimer (NR concentration 270 nM)
# Summary of the method: as §1
# [4] = tested on: LXRb:RXRa (NR concentration 270 nM, RXRa partner concentration 90 nM)
# Summary of the method: as §1
# [5] = tested on: LXRb homodimer (NR concentration 270 nM)
# Summary of the method: as §1
# [6] = tested on: PPARa:RXRa (NR concentration 270 nM, RXRa partner concentration 90 nM)
# Summary of the method: as §1
# [7] = tested on: PPARg:RXRa 270nM:90nM, anti-RXR (NR concentration 270 nM, RXRa partner concentration 90 nM)
# Summary of the method: as §1
# [8] = tested on: PPARg:RXRa 30nM:10nM, anti-RXR (NR concentration 30 nM, RXRa partner concentration 10 nM)
# Summary of the method: as §1
# [9] = tested on: PPARg:RXRa 90nM:30nM, anti-RXR (NR concentration 90 nM, RXRa partner concentration 30 nM)
# Summary of the method: as §1
# [10] = tested on: PPARg:RXRa (NR concentration 180 nM, RXRa partner concentration 90 nM)
# Summary of the method: as §1
Sequence,PBM binding z-score [1],PBM binding z-score [2],PBM binding z-score [3],PBM binding z-score [4],PBM binding z-score [5],PBM binding z-score [6],PBM binding z-score [7],PBM binding z-score [8],PBM binding z-score [9],PBM binding z-score [10]
CGTCGAAGGTCAATGCTAGGTCAGTGAAAGCATT,6.95,5.54,2.6,4.32,0.906,5.41,4.82,1.4,3.63,
CTAACTAGGTCACAGAGGTCAAAGTCCGTGCGTA,7.38,6.55,7.37,6.19,2.21,6.62,8.54,7.16,9.04,
ATCGAACGGTCGAGGTGAGTATAGAGAAAGGGAA,-0.0198,-0.0653,-0.353,-0.34,-0.587,0.105,-0.114,-0.342,-0.333,
GATACGGGGTCAGCTAGAGGCCAGAGTATGGAAA,7.6,5.46,-0.127,5.17,0.715,,7.16,3.25,5.78,7.74
CCTGCTAGGTCAAGGGTCAGCTAAAGCAGCTCGC,6.02,4.62,0.429,3.85,-0.198,5.91,8.48,7.78,9.4,
GCTTACGGGTCAAAGGTTATGGCATGAATAGAAT,6.72,5.85,0.622,5.65,0.792,6.79,9.38,9.74,10.5,
TCTAGTAGGTCACGGAGGTCACACACGACGGGTA,7.27,6.42,5.23,5.56,1.44,6.41,8.31,6.89,8.04,
CCTCCAAGGTCATAGGAGGTCAGTGAAGACAGAT,7.3,7.45,4.84,6.24,0.899,5.85,5.88,2.47,4.29,
CCTTACGGGTCGCTGACAGGTTATAGCATTTGGA,0.72,1.23,-0.237,0.781,-0.428,1.71,0.371,-0.323,-0.0613,
ATATGTAGGTTAAGGGTCATGCAGGTTGGTTCGC,4.83,4.77,2.17,4.13,1.3,6.71,10.2,10.9,11.9,
CTAACTAGGTCAAGGTCAAAGTCGGTTTGTGCCA,6.55,5.3,4.54,4.54,1.41,6.04,7.82,7.09,8.36,
CCTGCTAGGTCATGGTCAGGTAATCTACAGTATG,3.64,2.62,0.355,1.7,-0.354,,2.82,0.671,1.75,2.37
CGTCCAAGGTCAAGGTCACTGAAAGAGACTCGAA,8.15,6.19,2.24,5.23,0.938,,6.98,4.14,5.87,7.36
GATACAGGGTCATCTAGAGGCCAGAGTATGGAAA,6.84,5.02,0.214,4.22,0.201,5.87,5.65,2.33,4.1,
CCTTACGGTTCACTGACAGGTTATAGCATTTGGA,1.66,2.43,1.04,1.89,0.471,2.33,1.08,0.683,0.771,
ATCTGTAGGTTATCGGGTCATTCAGTTTGCGCAT,3.02,3.6,2.79,3.06,1.36,,4.43,1.41,3.37,3.9
TAGCCTAGGTCATTGGACCAGTATAGTACGCATC,4.61,3.73,1.02,2.36,0.187,,3.16,1.04,2.07,2.88
TGACTGAGGTTAAAGATCAGGGAACGTGGCGTCG,2.91,2.35,-0.224,1.69,-0.22,,3.98,2.03,3.59,3.09
GCTTACGGGTCAAAGGTTATAACATGAATAGAAT,7.52,5.95,0.829,5.89,1.05,,9.66,8.65,10.4,11.2
CCTGCTCGGTCAATGGTCAGCTAAAGCAGCTCGC,0.351,0.448,-0.0838,-0.541,-0.234,,1.43,-0.317,0.846,-0.00581
TAGCCTAGGTCATTCAGGGGCTAGTATAGAAAGC,4.83,3.69,0.257,2.77,0.83,,2.22,0.575,1.45,2.12
AGTGAAAGTTCAGGACGAGGTAACGTAAAGCACG,3.78,3.69,1.17,1.94,0.34,,4.03,1.48,2.89,3.61
AGTCAAAGTTCAGCACGAGGTAACGTAAAGCACG,4.45,4.19,1.47,2.23,0.567,,5.1,2.2,4.2,4.88
CGTCCAAGGTCCATGCTAGGTCAGTGAAAGCATT,0.162,3.49,0.25,0.906,-0.855,,-0.317,-0.678,-0.366,-0.453
CCTAGTTGGTCAGGTGGTCACACACCGGATATGA,0.558,0.139,0.26,0.406,-0.0912,,1.18,0.231,0.655,0.84
CAAACTAGGTCACGAAAGGTCAAATTCGAATGAC,7.71,8.3,8.38,7.56,3.75,,8.52,7.21,8.47,10.6
